This is an account of results in the supplement of paper PMC8183993.

“And” between values parts separate entries of the source, which are not always exact repeats. Identical values can stand only once. Counter-ions that a name gives are not always drawn. ± gives the standard deviation of the averaged measurements. The full ranking holds about 3,200 compounds; the median of “nuclei count (viability) relative to DMSO” is about 99, and the lowest 2% start at about 16. What follows is part of a selection rich in the lowest values, with near analogues and random picks from the rest.

In the assay the test system is U2OS. In words: nuclei count (viability) relative to DMSO (% of DMSO); higher = more viable cells. The settings on record: 10 µM; 24 h. The method, then:
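Primary image-based screen in U2OS cells: compounds at 10 uM for 24 h, then a 1 h o-propargyl-puromycin (OPP) pulse, click labelling, and high-throughput microscopy. Mean cytoplasmic OPP intensity and nuclei count were normalised to DMSO wells within each plate (DMSO = 100) and averaged over triplicate plates.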
The compound `CCN(CC)c1ccc(/C=N/NC(=O)c2ccc(O)cc2)cc1` yielded a nuclei count of 89.4. `C[N+](C)(C)CC[N+]1(C)Cc2c(Cl)c(Cl)c(Cl)c(Cl)c2C1` [Chlorisondamine diiodide] yielded a nuclei count of 90.8. With `O=C(O)[C@H]1O[C@@H](Oc2cc3oc(-c4ccccc4)cc(=O)c3c(O)c2O)[C@H](O)[C@@H](O)[C@@H]1O` [Baicalin] the figure was 101. The value for `c1cc2c3c(c1)c1c(n3CCNC2)CCCC1` [WAY 629 hydrochloride] was 94.2. Consider `Cc1cc(O)c2c(c1)C(=O)c1cccc(O)c1C2=O` [Chrysophanic acid (Chrysophanol)], for which the nuclei count was 92.5 ± 11. The value for `CC(C)[C@H](C(=O)Nc1ccc(C(=O)NO)cc1)c1ccccc1` was 29.3. With `CCN(CC)Cc1ccc2cc(COC(=O)Nc3ccc(C(=O)NO)cc3)ccc2c1` [ITF2357 (Givinostat)] the figure was 14.7. The value for `COc1ccc(Cn2ccc3ccc(C(=O)NO)cc32)cc1` was 101; that for `Nc1ncnc2c1ncn2[C@@H]1O[C@H](COP(=O)(O)OP(=O)(O)OP(=O)(O)O)[C@@H](O)[C@H]1O` [ATP (Adenosine-Triphosphate)] was 106.

For the compound `CCN(CC)CCNC(=O)c1c(C)[nH]c(/C=C2\C(=O)Nc3ccc(Cl)cc32)c1C`, the nuclei count is 79.9.

With `CCCS(=O)(=O)c1nc(NC2CC2)cc(-c2ccc3c(ccn3C3CC(C)(C)NC(C)(C)C3)c2)n1`, the nuclei count was determined as 8.4.

Compound `O=C(NC[C@H](O)CN1CCc2ccccc2C1)c1ccnc(NC2CCC2)c1` showed a nuclei count of 102. The value for `Cc1ccc(/C=C2\CNC/C(=C\c3ccc(C)cc3)C2=O)cc1` was 7.58. Take `CC1(C)[C@@H](O[C@H]2O[C@H](C(=O)O)[C@@H](O)[C@H](O)[C@H]2O[C@@H]2O[C@H](C(=O)O)[C@@H](O)[C@H](O)[C@H]2O)CC[C@]2(C)[C@H]3C(=O)C=C4[C@@H]5C[C@@](C)(C(=O)O)CC[C@]5(C)CC[C@@]4(C)[C@]3(C)CC[C@@H]12` [Glycyrrhizic acid]: the nuclei count was 101. `CC1(C)[C@@H](O[C@H]2O[C@H](C(=O)O)[C@@H](O)[C@H](O)[C@H]2O[C@@H]2O[C@H](C(=O)O)[C@@H](O)[C@H](O)[C@H]2O)CC[C@]2(C)[C@H]3C(=O)C=C4[C@@H]5C[C@@](C)(C(=O)O)CC[C@]5(C)CC[C@@]4(C)[C@]3(C)CC[C@@H]12` [Ammonium Glycyrrhizinate (AMGZ)] came in with a nuclei count of 101. With `CC(C)Cc1ccc(C(C)C(=O)NO)cc1` (stereo not given) [Ibuproxam] the figure was 95.9; with `CN(C)c1ccc(C(=C2C=CC(=[N+](C)C)C=C2)c2ccc(N(C)C)cc2)cc1` [Crystal violet], 13; with `CCOC(=O)Nc1cc(-c2ccc(C)c(NS(C)(=O)=O)c2)nn2c(C)nnc12` [Bromosporine], 74.5. The value for `CCCn1c(=O)c2[nH]c(-c3ccccc3)nc2n(CCC)c1=O` [1,3-Dipropyl-8-phenylxanthine] was 98.9; that for `CC(C)C(=O)SCCCCCCC(=O)Nc1nc(-c2ccccc2)cs1` was 45.8. With `CCOC(=O)c1cnc2c(cnn2CC)c1NN=C(C)C` [Etazolate hydrochloride] the figure was 106; with `CN1CCN(C(=O)c2nc3ccc(Cl)cc3[nH]2)CC1`, 88.3. In turn, `Cc1[nH]c(/C=C2\C(=O)Nc3ccc(S(=O)(=O)N(C)c4cccc(Cl)c4)cc32)c(C)c1C(=O)N1CCN(C)CC1` yielded a nuclei count of 52.4. The value for `CN1CCCN(C(=O)c2cccc(-c3ccc(/C=C4/C(=O)Nc5ccc(Cl)cc54)o3)c2)CC1` was 6.22; that for `CCCNC(=O)N1N=C(c2ccc(N)cc2)c2cc3c(cc2C1C)OCO3` (stereo not given) was 93. The value for `C[C@H]1O[C@@H](O[C@H]2[C@@H](O)C[C@H](O[C@H]3[C@@H](O)C[C@H](O[C@H]4CC[C@@]5(C)[C@H](CC[C@@H]6[C@@H]5C[C@@H](O)[C@]5(C)[C@@H](C7=CC(=O)OC7)CC[C@]65O)C4)O[C@@H]3C)O[C@@H]2C)C[C@H](O)[C@@H]1O` [Digoxin] was 14.3. The compound `CCN1CCN(c2cc(-c3ccc(F)cc3)c3c(n2)CCCCCC3)CC1` [Blonanserin (Lonasen)] yielded a nuclei count of 98.7.

For the compound `C[S+]([O-])c1ccc(-c2nc(-c3ccc(F)cc3)c(-c3ccncc3)[nH]2)cc1` (stereo not given), the nuclei count is 96.8 and 103. The value for `N=C(NCCCCCCNC(=N)NC(=N)Nc1ccc(Cl)cc1)NC(=N)Nc1ccc(Cl)cc1` [Chlorhexidine] was 75.6.

On to `CCCCC(CC)CNC(=N)NC(=N)NCCCCCCNC(=N)NC(=N)NCC(CC)CCCC` (stereo not given) [Alexidine dihydrochloride], for which the nuclei count was 6.87.

`Nc1nc(OCc2cc(Br)cs2)c2[nH]cnc2n1` [Lomeguatrib] registered a nuclei count of 102. `COc1cccc2c1C(=O)c1c(O)c3c(c(O)c1C2=O)C[C@@](O)(C(=O)CO)C[C@@H]3O[C@H]1C[C@H](N)[C@@H](O)[C@H](C)O1` [Epirubicin HCl] returned a nuclei count of 13.2. With `CC(=O)[C@]1(O)Cc2c(O)c3c(c(O)c2[C@@H](O[C@H]2C[C@H](N)[C@H](O)[C@H](C)O2)C1)C(=O)c1ccccc1C3=O` [Idarubicin HCl] the figure was 11.6; with `COc1cccc2c1C(=O)c1c(O)c3c(c(O)c1C2=O)C[C@@](O)(C(=O)CO)C[C@@H]3O[C@H]1C[C@H](N)[C@H](O)[C@H](C)O1` [Doxorubicin (Adriamycin)], 12.7. Consider `COc1cccc2c1C(=O)c1c(O)c3c(c(O)c1C2=O)C[C@@](O)(C(=O)CO)C[C@@H]3O[C@H]1C[C@H](N)[C@H](O)[C@H](C)O1` [Doxorubicin hydrochloride], for which the nuclei count worked out at 13 ± 0.18.

Consider `COc1cccc2c1C(=O)c1c(O)c3c(c(O)c1C2=O)C[C@@](O)(C(C)=O)C[C@@H]3O[C@H]1C[C@H](N)[C@H](O)[C@H](C)O1` [Daunorubicin HCl (Daunomycin HCl)], for which the nuclei count is 10.2.

As for `COc1cccc2c1C(=O)c1c(O)c3c(c(O)c1C2=O)C[C@@](O)(C(=O)CO)C[C@@H]3O[C@H]1C[C@H](N)[C@H](O[C@@H]2CCCCO2)[C@H](C)O1` [Pirarubicin], the nuclei count is 33.

As for `COc1cccc2c1C(=O)c1c(O)c3c(c(O)c1C2=O)C[C@@](O)(C(C)=O)C[C@@H]3O[C@H]1C[C@H](N)[C@H](O)[C@H](C)O1` [Daunorubicin hydrochloride], the nuclei count was 12.3. Take `CCCc1c(OCCCOc2ccc(OCC(=O)O)cc2)ccc(C(C)=O)c1O`: the nuclei count is 108.

`COc1c(OCCCN2CCOCC2)ccc2c1N=C(NC(=O)c1cnc(N)nc1)N1CCN=C21` showed a nuclei count of 93.2. The value for `CCOC(=O)[C@H](CCc1ccccc1)N[C@H]1CS[C@H](c2cccs2)CN(CC(=O)O)C1=O` [Temocapril HCl] was 108; that for `O=C(/C=C/c1c(C(=O)O)[nH]c2cc(Cl)cc(Cl)c12)Nc1ccccc1` [Gavestinel] was 93.2; that for `Cn1cnc(N)c2ncnc1-2` [3-Methyladenine] was 104. The value for `Cn1cnc(N)c2ncnc1-2` [3-Methyladenine (3-MA)] was 107; that for `OCC1OC(n2cnc3c(NC4CCCC4)nc(Cl)nc32)C(O)C1O` (stereo not given) [2-Chloro-N6-cyclopentyladenosine] was 93.5.

`CC/C=C\C/C=C\C/C=C\C/C=C\C/C=C\C/C=C\CCC(=O)O` [Docosa-4Z,7Z,10Z,13Z,16Z,19Z-hexaenoic acid] displayed a nuclei count of 96.9. With `CCCOC(=O)c1cc(O)c(O)c(O)c1` [N-Propyl gallate] the figure was 82.9. As to `Cc1cc(/C(=C/Nc2ccc(Cl)cc2)C(=O)Nc2ccc(Cl)cc2)on1`, the nuclei count is 102. As to `Cc1sc(N)c(C(=O)c2cccc(C(F)(F)F)c2)c1C`, the nuclei count is 107. Take `N[C@H](C(=O)O)[C@H](OCc1ccccc1)C(=O)O` (racemic): the nuclei count was 89.6. The value for `CC(C)NCCN(C(C)C)S(=O)(=O)c1ccc(Cl)cc1Cl` was 79.5; that for `CCCCCS(=O)(=O)CCCCCCCCCCn1c(-c2ccc(O)cc2)c(C)c2cc(O)ccc21` was 105; that for `CN(CCOc1ccc(C[C@H](Nc2ccccc2C(=O)c2ccccc2)C(=O)O)cc1)c1ccccn1` was 104. With `Cc1cc(C(=O)NNCc2ccccc2)no1` [Isocarboxazid] the figure was 109; with `CC1(C)S[C@@H]2[C@H](NC(=O)Cc3ccccc3)C(=O)N2[C@H]1C(=O)O` [Benzylpenicillin sodium], 98.6. Compound `CC1(C)S[C@@H]2[C@H](NC(=O)Cc3ccccc3)C(=O)N2[C@H]1C(=O)O` [Benzathine benzylpenicillin] had a nuclei count of 81.7. `CC1(C)OC2=C(C(=O)c3ccccc3C2=O)[C@H](NCc2ccccc2)[C@@H]1O` returned a nuclei count of 14.7. `C[C@H]1COC2(CCN(c3nc(=O)c4cc(C(F)(F)F)cc([N+](=O)[O-])c4s3)CC2)O1` (racemic) [BTZ043 racemate] came in with a nuclei count of 101.

For `Cc1nnc(-c2ccc3occ(-c4ccc([S+](C)[O-])cc4)c3c2)o1` (stereo not given), the nuclei count was 112. In turn, `COc1c(C)cnc(Cn2cnc3c(Cl)nc(N)nc32)c1C` displayed a nuclei count of 49.7.

`Cc1cn(CCN2CCN(c3ccccc3-c3cc(C#N)cc(C(=O)NCCCN4CCCC4)c3)CC2)c2ccccc12` registered a nuclei count of 22.8. With `O=C(Nc1cc(C(F)(F)F)cc(C(F)(F)F)c1)c1cc(Cl)ccc1O` the figure was 78.7. `CC(C)C[C@H](NC(=O)N1CCCCCC1)C(=O)N[C@H](Cc1cn(C)c2ccccc12)C(=O)N[C@H](Cc1ccccn1)C(=O)O`: the nuclei count amounted to 100. With `O=C1c2ccccc2C(=O)c2c(NCCc3ccc(O)cc3)ccc(NCCc3ccc(O)cc3)c21` the figure was 97.1; with `O=C1c2c(O)ccc(O)c2C(=O)c2c(NCCNCCO)ccc(NCCNCCO)c21` [Mitoxantrone dihydrochloride], 15.5. The value for `C[N+](C)([O-])CCNc1ccc(NCC[N+](C)(C)[O-])c2c1C(=O)c1c(O)ccc(O)c1C2=O` [Banoxantrone dihydrochloride] was 51.2; that for `Nc1[nH]nc2nc3ccccc3nc12` was 98.5; that for `COc1ccc(-c2ccc3ncc4c(c3c2)n(-c2ccc(N3CCNCC3)c(C(F)(F)F)c2)c(=O)n4C)cn1` was 16.4 ± 5.4. The compound `CCC(=O)N1CCN(c2ccc(-n3c(=O)ccc4cnc5ccc(-c6cnc7ccccc7c6)cc5c43)cc2C(F)(F)F)CC1` [Torin 1] registered a nuclei count of 80.4.

The compound `Nc1ccc(-c2ccc3ncc4ccc(=O)n(-c5cccc(C(F)(F)F)c5)c4c3c2)cn1` [Torin 2] yielded a nuclei count of 27.7 ± 1.8.
